This test is described as follows: cell-free HIV fusion peptide-binding blockers – biochemical, uHTS, fluorescence dequenching, primary screen (AID 1986). The note with it: 30 min, stronger effect = higher value.
Setting [1] is: measured here: repeat confirmation average inhibition, at 18.6 µM.

The whole screen tested about 290,000 compounds, of which about 890 (0.31%) were called active. Rule as the data show it: active = inhibition mostly above about 52% (no sharp cut-off); inactive = mostly below about 76%. What follows is part of a selection rich in actives, with near analogues and random picks from the rest.

Consider `CCOC(=O)N1CC=C2C(C#N)=C(N)C(C#N)(C#N)[C@H](c3ccccc3OCC)[C@H]2C1`, for which the inhibition (at 20 µM) is 0.7% (inactive).

As for `Cc1ccc(S(=O)(=O)N/N=C/c2cc([N+](=O)[O-])ccc2O)cc1[N+](=O)[O-]`, the inhibition (at 20 µM) was 17.1% (inactive). Still for that read-out and setting: under `O=C(CCc1nc2ccccc2[nH]c1=O)N/N=C/c1ccccc1` stands -0.5% (inactive). The same measure, in the same setting: under `COc1ccc(/C=C2\C(=O)NCC(=O)N2C)cc1` stands -3.1% (inactive). On the same count and under the same terms, under `O=C(O)/C=C\C(=O)Nc1ccccc1C(=O)NCc1ccccc1` stands -0.8% (inactive); under `CCc1nnc(NC(=O)C2Cc3ccccc3C(=O)O2)s1` (centres undefined), -3.6% (inactive). `O=C1/C(=C/c2ccc(N3CCOCC3)o2)SC(=Nc2ccccc2)N1CCc1c[nH]c2ccccc12`: the inhibition (at 20 µM) is 37.2% (inactive). As to `Nc1ccc2nc3c(=O)n(C4CCCCC4)c(=O)[nH]c3nc2c1`, the inhibition (at 20 µM) was 146% (inactive).

With `Cc1cc(C)c(C(=O)Nc2ccc(S(=O)(=O)Nc3onc(C)c3C)cc2)c(C)c1`, where the note is “at 20 µM”, the inhibition is 0.9% (inactive). With `N#C/C(=C/c1ccc(N2CCCCC2)o1)C(=O)Nc1ccc2ccccc2c1`, the inhibition (at 20 µM) is 153% (inactive). Still for that read-out and setting: next, `CSCC[C@H](NC(=O)N1CCn2c1nc1ccccc12)C(=O)N1CCCCC1`: 1.5% (inactive). On the same count and under the same terms, under `CN(C)[C@@H]1C(=O)C(C(=O)NCN2CCCC2)=C(O)[C@@]2(O)C(=O)C3=C(O)c4c(O)cccc4[C@@](C)(O)C3CC12` (some centres undefined) stands 55.1% (active). Same read-out and setting: next, `CCOc1ccc2c(c1)c1nnc(SCC(=O)NC3CC3)nc1n2C`: -0.7% (inactive). As for `O=S1(=O)C=CC(c2ccccc2)C1` (centres undefined), the inhibition (at 20 µM) was 0.2% (inactive).

On to `CC(=O)c1ccc(N(C)C)c2c(N(C)C)cccc12`, for which the inhibition (at 20 µM) was -0.7% (inactive).

`S=c1[nH]nc(-c2ccccc2)n1/N=C/C=C/c1ccco1`: the inhibition is 51.2% (inactive) (at 20 µM) and -0.2% under setting [1]. For `CCOc1ccc2nc(SCC(=O)c3ccc(C)s3)sc2c1`, the inhibition (at 20 µM) was 0% (inactive).

Consider `O=C(O)Cn1c2c(c3ccccc31)CSc1ccc(Cl)cc1-2`, for which the inhibition (at 20 µM) was 54.6% (active). On the same count and under the same terms, under `N#Cc1cccc(NC(=O)CSc2ccccc2)c1` stands -0.6% (inactive).

Consider `N#CC1=C(N)n2c(s/c(=C\c3ccco3)c2=O)=C(C#N)C1c1ccco1` (centres undefined), for which, for the setting “at 20 µM”, the inhibition is 26% (inactive). Same read-out and setting: next, `CS(=O)(=O)Oc1ccc2c(c1)O/C(=C\C=C\c1ccccc1)C2=O`: 3.8% (inactive). The same measure, in the same setting: under `COc1ccccc1NC(=O)CCCc1nc(-c2ccc(OC)c(OC)c2)no1` stands -1% (inactive). The same measure, in the same setting: under `CNC(=O)c1c(C)[nH]c(=S)c(C#N)c1-c1ccco1` stands 4.3% (inactive). As for `CC1=Nc2ccccc2/C1=C/c1sc(=S)n(-c2cccc(C(=O)O)c2)c1O`, the inhibition reads like this: (at 20 µM) 112% (active); under setting [1], 134%. Turning to `COc1cccc(/C=N/n2c(C3CCCCC3)n[nH]c2=S)c1`, where the note is “at 20 µM”, the inhibition was 0.5% (inactive).

For the compound `CS(=O)(=O)N(CC(=O)Nc1ccccc1C(=O)N1CCCC1)c1ccccc1Br`, the inhibition (at 20 µM) was -0.2% (inactive). In the case of `CCOC(=O)c1cc2c(=O)n3cccc(C)c3nc2n(Cc2ccccc2Cl)c1=N`, the inhibition (at 20 µM) was -3.9% (inactive).

`O=C1c2ccccc2-c2onc3c(N4CCN(CCO)CC4)cc(N4CCN(C(=O)c5ccco5)CC4)c1c23`: the inhibition (at 20 µM) was 5.9% (inactive).

With `O=[N+]([O-])c1nn(-c2ccc3c(c2)OCCO3)n(O)c1=NCc1ccc(F)cc1`, for the setting “at 20 µM”, the inhibition is -3.5% (inactive). For the compound `COc1ccc(CNc2cc(C)nc3ccc(OC)cc23)cc1`, the inhibition (at 20 µM) was -0.2% (inactive). As to `CCCCC/S(CC1CC1(Cl)Cl)=N\S(=O)(=O)c1ccc(C)cc1` (centres undefined), the inhibition (at 20 µM) was 0.9% (inactive). On the same count and under the same terms, next, `CCOc1ccc(/C=C/C2=Cc3c(sc(NC(=O)CSc4n[nH]c(N)n4)c3C#N)C(C)(C)C2)cc1`: 62.3% (active). For `N#C/C(=C/c1ccc(-c2ccc(Br)cc2)o1)C(=O)NC1CCCCC1`, the inhibition (at 20 µM) was 3.7% (inactive). Same read-out and setting: under `Cc1ccc(C(=O)NN2C(=O)/C(=C/c3cccn3C)SC2=S)cc1` stands 24.4% (inactive); under `CCn1nc([N+](=O)[O-])c(C(C#N)c2nc3ccccc3n2C)c(Cl)c1=O` (centres undefined), 9.2% (inactive); under `O=C(O)C(Cc1ccccc1)N1C(=O)/C(=C/C=C/c2ccco2)SC1=S` (centres undefined), 69.2% (active). The same measure, in the same setting: next, `O=C1/C(=C/c2cccc(Br)c2)SC(=S)N1/N=C/c1cc([N+](=O)[O-])ccc1O`: 16.7% (inactive); `COc1ccccc1/C=C/C=N/n1c(-c2ccncc2)n[nH]c1=S`: 1.2% (inactive). Same read-out and setting: under `O=C(CN1C(=O)C2CC=CCC2C1=O)NCc1cccs1` (centres undefined) stands -0.4% (inactive); under `CC(C)N1C(=O)S/C(=C\c2ccc(-c3ccc(Cl)c(C(=O)O)c3)o2)C1=O`, 24.7% (inactive). With `Cc1ccc(S(=O)(=O)/N=C2/NC(=O)/C(=C/c3ccc(Br)o3)S2)cc1`, the inhibition (at 20 µM) was 53.6% (active). Same read-out and setting: under `CCOC(=O)NC(=O)CSc1nc(C)cc(C(F)(F)F)c1C#N` stands 4.9% (inactive); under `O=C(O)c1cc(-c2ccco2)nn1-c1cccc(Cl)c1`, 74.3% (active).

In the case of `Cc1ccc2c(C(=O)CN3CCCC(C)C3)c(C)[nH]c2c1` (centres undefined), under “at 20 µM”, the inhibition was -0.5% (inactive). On the same count and under the same terms, next, `CC[C@@H](C(=O)[C@@H](C)[C@@H](O)[C@H](C)CCc1ccc(C)c(O)c1C(=O)O)[C@H]1O[C@](CC)([C@H]2CC[C@](O)(CC)[C@H](C)O2)C[C@@H]1C`: 56.3% (active). On the same count and under the same terms, next, `COC(=O)CCc1nc2cc(Cl)ccc2n(Cc2ccccc2)c1=O`: 0% (inactive); `COc1cc(/C=C2\S/C(=N/S(=O)(=O)Cc3ccccc3)NC2=O)c([N+](=O)[O-])cc1OC`: 25.9% (inactive); `COc1cc(/C=N/N=C2/NC(=O)C(CC(=O)O)S2)ccc1OCc1cccc(Cl)c1` (centres undefined): 47.1% (inactive). On the same count and under the same terms, next, `COC(=O)c1cc2c(C)c(C)c3ccccn3c-2c1C(=O)OC`: -1.6% (inactive); `O=C(Nc1c2c(nn1-c1ccc([N+](=O)[O-])cc1)CS(=O)(=O)C2)C1CC1`: 0.9% (inactive).

Regarding `c1cc(CNc2ccc3c(c2)OCO3)ccn1`, under “at 20 µM”, the inhibition was 4.7% (inactive). The same measure, in the same setting: under `O=C(NN=C1CCCC1)c1ccc(Cl)cc1` stands -0.5% (inactive); under `CC(C)c1ccc(NC(=O)CCNS(=O)(=O)c2ccc3[nH]c(=O)oc3c2)cc1`, 2.1% (inactive). On the same count and under the same terms, next, `Cc1c2ccccc2nc2c(F)c(NCCO)c(F)c(F)c12`: 23.4% (inactive); `CN(C)c1ccc(/C=C2\N=C(C(C)(C)C)OC2=O)cc1`: 28.5% (inactive).

Turning to `COc1ccccc1N1C(=O)C2C(C(=O)c3ccccc3)=NN(c3ccc(C)cc3)C2C1=O` (centres undefined), the inhibition is 85.1% (active) (at 20 µM) and 102% under setting [1]. As to `O=C1/C(=C\c2ccco2)CCC/C1=C\c1ccco1`, the inhibition is 69.6% (inactive) (at 20 µM) and 3.2% under setting [1]. Turning to `CCN1CCN(Cc2c(O)ccc3c2O/C(=C\C=C\c2ccccc2OC)C3=O)CC1`, for the setting “at 20 µM”, the inhibition is 149% (inactive).

`O=C1/C(=C\c2ccco2)SC(=S)N1c1ccc(O)cc1`: the inhibition was 57.7% (inactive) (at 20 µM) and -2% under setting [1].

For the compound `CCc1ccc[n+](-c2[nH]c(=O)sc2/C=N/NC([S-])=Nc2ccccc2)c1`, for the setting “at 20 µM”, the inhibition is 57% (active). Still for that read-out and setting: under `Cc1ccccc1NC(=O)c1c(C)[nH]c(=S)c(C#N)c1-c1ccco1` stands 66.5% (active); under `CC(C)(C)OC(=O)N1CCC(c2c(C(=O)NC3CC3)cnn2-c2ccc(Cl)cc2)CC1`, 3.6% (inactive); under `COc1ccc(C)cc1NC(=O)c1ccccc1NS(=O)(=O)c1ccc(Cl)s1`, 60.5% (active). The same measure, in the same setting: next, `COc1ccc(S(=O)(=O)/N=C2/NC(=O)/C(=C\c3ccco3)S2)cc1`: 60.8% (active); `Cc1ccc(-c2csc(NCCn3c(C(F)(F)F)nc4ccccc43)n2)cc1`: 1.7% (inactive). As for `CCCn1cnc2scc(-c3ccc(C)cc3)c2c1=O`, the inhibition (at 20 µM) is -1.9% (inactive). Same read-out and setting: under `O=C(O)CCN1C(=O)/C(=C\c2ccc(-c3nc4ccccc4s3)o2)SC1=S` stands 73.9% (active); under `O=C(C[n+]1cccc2ccccc21)c1ccccc1`, 11.8% (inactive); under `Nn1c(SCc2cccc(Br)c2)nnc1-c1cccnc1`, -2% (inactive). On the same count and under the same terms, next, `COc1ccccc1OCCCCOc1ccccc1C(C)=O`: 0.9% (inactive). Same read-out and setting: under `CCCOc1ccc2c(CC)cc(=O)oc2c1C` stands -0.2% (inactive).

Regarding `CCOC(=O)c1c(NC(=S)Nc2ccc(Cl)cc2)sc2c1CCN(C)C2`, the inhibition (at 20 µM) is 23.1% (inactive). Turning to `Cc1ccc(Oc2cc([N+](=O)[O-])cc3c2C(=O)Nc2ccccc2O3)cc1`, the inhibition (at 20 µM) is 40.9% (inactive). `Cc1ccc(NC(=O)CN2C(=O)S/C(=C\c3ccc(-c4cccc(C(=O)O)c4C)o3)C2=O)cc1C`: the inhibition is, setting by setting: (at 20 µM) 68.7% (inactive); under setting [1], 6.8%.

For the compound `CS(=O)(=O)C1=NSC2=NC(=O)/C(=C\c3ccc(OC(=O)c4ccco4)cc3)C(=N)N21`, the inhibition (at 20 µM) was 47.4% (inactive). On to `COc1ccc(O)c(/C=c2/sc3nc4cc(C)c(C)cc4n3c2=O)c1`, for which the inhibition (at 20 µM) is -3.1% (inactive). On the same count and under the same terms, next, `Cc1oncc1C(=O)NC1CCCCC1`: 0.8% (inactive); `CC1=CC(=C(C#N)c2nc3ccccc3s2)C=C(C)N1c1ccc(F)cc1`: 66.4% (active); `Cc1ccc(NC(=O)COC(=O)c2ccccc2-c2nc3ccccc3s2)c(C)c1`: 1.4% (inactive). For the compound `Cn1nc(C(F)(F)F)cc1-c1ccc(/C=C(\C#N)C(=O)c2ccccc2)s1`, the inhibition reads like this: (at 20 µM) 92% (active); under setting [1], 179%.

For `Nc1nc2ccccc2[nH]1`, where the note is “at 20 µM”, the inhibition is -0.4% (inactive). Consider `COc1ccc(/C=C2\C(=O)NC(=S)N2C(=O)c2ccc(C)cc2)cc1`, for which, where the note is “at 20 µM”, the inhibition was 63.6% (active). Still for that read-out and setting: next, `O=C(O)c1ccc2c3c(cccc13)C(=O)N(c1ccccc1)C2=O`: 24.2% (inactive). Turning to `Cc1c(C(=O)NN)sc(=S)n1C`, for the setting “at 20 µM”, the inhibition was -1.3% (inactive). The same measure, in the same setting: next, `O=C(/C=C/c1c[nH]c2ccccc12)c1ccccc1`: -2.9% (inactive); `O=C1/C(=C\c2cc(Cl)c(O)c(Cl)c2)SC(=S)N1Cc1ccccc1`: 159% (inactive). Still for that read-out and setting: under `Cc1ccc2nc(N/C(=N/S(=O)(=O)c3ccc(F)cc3)c3ccccc3)sc2c1` stands 8.2% (inactive); under `COC(=O)C1=NN(c2ccccc2)C2C(=O)N(c3ccccc3OC)C(=O)C12` (centres undefined), 1.2% (inactive). Consider `Cn1nc(-c2ccccc2)c(/C=N/O)c1Cl`, for which the inhibition (at 20 µM) is -1.8% (inactive). Still for that read-out and setting: next, `CCOc1ccc(C2C(C(=O)c3ccc(C)o3)=C(O)C(=O)N2Cc2cccnc2)cc1` (centres undefined): -3.1% (inactive). Take `Cc1ccc(S(=O)(=O)N(CC(=O)Nc2ccccc2C(=O)O)c2ccccc2C)cc1`: the inhibition (at 20 µM) was 9.7% (inactive). `O=C(O)c1c2c(nc3ccccc13)/C(=C/c1cccc([N+](=O)[O-])c1)CCC2`: the inhibition (at 20 µM) is 2.3% (inactive).

As to `CC(=O)N1C(=O)/C(=C2\SC(=S)N(NS(=O)(=O)c3ccc(C)cc3)C2=O)c2ccccc21`, the inhibition reads like this: (at 20 µM) 55.6% (inactive); under setting [1], -0.3%. The corresponding values for `O=C1/C(=C\c2ccc(Br)cc2)SC(=S)N1NS(=O)(=O)c1ccccc1` are 67.6% (inactive) and 0.2%. Regarding `O=C1NC(=Nc2ccccc2)/C(=C/c2ccco2)S1`, where the note is “at 20 µM”, the inhibition is 47.9% (inactive).

These data come from PubChem BioAssay AID1986 (Sanford-Burnham Center for Chemical Genomics, 2009).
